Cycloheximide cs: counter-screen for Shiga toxin inhibitors: cycloheximide protein synthesis inhibition | cell reporter, cycloheximide protein synthesis inhibition counterscreen | max response, % | 300,000 tested, 12% active | AID 2314; in the data active = max response mostly above about 13%, no sharp cut-off; inactive = mostly below about 14%; note: read at 38.3 µM for the half of the compounds with a filed dose; 0% is about no effect
Pf growth 96h: inhibits malaria parasite growth, 96 h; Potency, µM (top dose mostly 28.7 µM), for the others: at the highest dose activity change, negative = inhibition, actives largely listed as inhibitors; P. falciparum luciferase reporter growth, 96 h; AID 504834; 320,000 tested, 6.9% active; note: potency is the fitted concentration of half-maximal effect; % is set by controls: 0 for no effect and ±100 for the full control effect
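Cell-based qHTS: luciferase-tagged P. falciparum in erythrocytes (2% hematocrit, 0.05% parasitemia final) incubated with compounds for 96 hours, 37 C, 5% CO2; luciferase detection reagent then added and luminescence measured.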
LASV entry inh: blocks Lassa virus binding to or entry into cells; 300,000 tested, 1.2% active; Lassa virus pseudotype entry inhibition, cell reporter; Potency, µM (series often up to 37.9 µM), without a hit: at the highest dose activity change, negative = inhibition, usual class: inhibitors; calls by dose curve; tested in HEK293 cells; note: potency is the fitted concentration of half-maximal effect; % is set by controls: 0 for no effect and ±100 for the full control effect; nearly all actives have a fitted effect of over 50% in size
Pf growth 48h: inhibits P. falciparum growth in the first generation, 48 h; AID 504832; Potency, µM (series often up to 28.7 µM), inactives show top-dose activity change, negative = inhibition, hits mostly inhibitors; P. falciparum luciferase growth in erythrocytes, 48 h; 310,000 tested, 5.9% active; note: potency is the fitted concentration of half-maximal effect; % is set by controls: 0 for no effect and ±100 for the full control effect
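A one-generation exposure of luciferase-tagged malaria parasites in RPMI 1640/Albumax erythrocyte culture, 37 C and 5% CO2. Inhibition is inferred from decreased luminescence after adding detection reagent.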
Shiga toxin inh: inhibitors of Shiga toxin in Vero cells | Vero cells, Shiga toxin protein synthesis inhibition reporter | inhibition, % at 38.7 µM | 290,000 tested, 9.2% active | AID 2315; in the data active = inhibition mostly above about 28%, no sharp cut-off; inactive = mostly below about 43%; note: 0% is about no effect
MARV entry inh: blocks Marburg virus binding to or entry into cells; Marburg virus pseudotyped entry inhibition, cell reporter; Potency, µM (top dose mostly 37.8 µM), without a hit: at the highest dose activity change, negative = inhibition, actives largely listed as inhibitors; 300,000 tested, 1.8% active; AID 540276; calls by dose curve; tested in HEK293 cells; note: potency is the fitted concentration of half-maximal effect; % is set by controls: 0 for no effect and ±100 for the full control effect
Starred values were filed as active, the others as inactive; ? = inconclusive; . = no result given; [ ] = dose if it differs, or a comment. Compounds with a hit are over-represented: about 19% of the library has one in this group of screens. Unless noted, calls come from the whole dose curve; as a rule, active = well fitted inhibition curve with a large enough effect; inconclusive = small, poorly fitted or top-dose-only effect, or another doubt; inactive = no such curve, though single readings can be large or run the other way.

SMILES	Cycloheximide cs	Pf growth 96h	LASV entry inh	Pf growth 48h	Shiga toxin inh	MARV entry inh
Cc1ccc(S(=O)(=O)N2CCN(C(=O)COC(=O)c3ccc(Cl)c(S(N)(=O)=O)c3)CC2)c(C)c1	.	.	-8%	.	.	4%
CN(CCC#N)C(=O)COC(=O)c1cccnc1Nc1ccccc1F	16*	25%	1%	-10%	21	-1%
COc1cccc(C(c2nnnn2Cc2ccccc2)N2CCN(C3CCCC3)CC2)c1OC (stereo unspecified)	-3	2.3µM*	-18%	-5%	-18	?
CCc1nnc(N/N=C/c2ccc(N3CCC(C)CC3)c([N+](=O)[O-])c2)n1N	-3	-19%	?	?	-10	?
CN(CC(=O)Nc1cccc(F)c1)CC(=O)Nc1ccccc1Oc1ccccc1	-3	?	.	?	-6	.
CC(C(=O)NCc1ccco1)n1ccc2cc(S(=O)(=O)N3CCCCC3)ccc21 (stereo unspecified)	6	?	.	?	10	.
COc1ccc(C(=O)NC(C)c2ccc(-n3ccnc3)cc2)cc1[N+](=O)[O-] (stereo unspecified)	-2	?	-30%	?	-15	4%[46.1 µM]
CN(C)C1CCN(Cc2cc(COCc3ccccc3)c3cccnc3c2O)C1 (stereo unspecified)	.	?	.	0.83µM*	.	.
Cc1nc2cc(C(F)(F)F)ccc2n1C1CCN(Cc2nnnn2Cc2ccc3c(c2)OCO3)CC1	-6	-1%	?	4.7µM*	-11	?
COC(=O)Cc1ccc(NC(=O)c2ccc(NC(=O)c3ccco3)cc2)cc1	8	?	-2%	-5%	25	?
O=C1C(Cl)=C(N2CCN(c3ccccc3[N+](=O)[O-])CC2)C(=O)c2ccccc21	-4	8.3µM*	?	?	13	?
CC(=O)c1c(Nc2ccc3c(c2)OCCO3)oc(C)cc1=O	52*	?	.	.	118*	-2%
CC(C)(O)C#CC#CCN1CCOCC1	1	10µM*	-1%	7%	-5	10%
O=C(NC1CCCCC1)c1cccs1	24*	8%	14%	.	33	35%[46.1 µM]
COc1ccc(NC2CCCN(C(=O)c3ccc4nc(C)c(C)nc4c3)C2)cc1OC (stereo unspecified)	11	23%	.	8%	-1	.
C/C(=N\NC(N)=S)c1ccccc1	4	?	.	-28%	19	.
c1ccc(-c2cccc(-c3ccccc3)n2)cc1	48*	45%	.	.	54*	.
CCC1CCc2sc(C(=O)NNC(=O)c3ccncc3)cc2C1 (stereo unspecified)	.	3%	-14%	-6%	.	10%
Cc1cc(C)cc(NC(=O)c2ccc(CSc3nnc(C)s3)cc2)c1	29*	51%	-6%	19%	80*	-21%
CCN(CC)c1ccc(/C=C/c2nc3ccccc3s2)cc1	40*	78%	.	209%	127*	-5%
Cc1ccc(S(=O)(=O)N2CCN(C(=O)N3CCOCC3)C2C(C)C)cc1 (stereo unspecified)	-8	12µM*	18%	-18%	-14	2%
NC(=O)NCc1cccs1	-1	8%	-9%	8%	-10	7%[46.1 µM]
O=C(O)/C=C/C(=O)NCc1ccccc1	-4	2%	-2%	9%	-5	11%
Cc1ccc2c(c1)N(C(=O)C1CCN(S(=O)(=O)c3c(C)noc3/C=C/c3ccccc3F)CC1)CCO2	.	.	-14%[46.1 µM]	.	.	.
COc1ccc(-c2noc(Cc3ccc(Cl)cc3)n2)cc1OC	6	?	?	4%	8	-12%
SMILES	Cycloheximide cs	Pf growth 96h	LASV entry inh	Pf growth 48h	Shiga toxin inh	MARV entry inh
Cc1ccc(F)c(Oc2cc(NN3CCCCC3)c([N+](=O)[O-])cc2[N+](=O)[O-])c1	-3	12µM*	.	?	-3	.
CC1=C(C(=O)OCc2ccccc2)C(c2ccc(C(C)(C)C)cc2)NC(=O)N1CCCCCC(=O)O (stereo unspecified)	-4	?	?	?	4	10%
CC(C)c1ccc(NC(=S)NN2CCN(C)CC2)cc1	1	-31%[1.15 µM]	.	13%	18	.
C/C(CC(=O)Nc1ccc(N(C)C)cc1)=N\NC(=O)c1ccc([N+](=O)[O-])cc1	18*	-14%	1%[46.1 µM]	-10%	33	3%[46.1 µM]
Cc1cccc(-c2nc3c(c(=O)c4ccccc4n3C)c(=O)n2-c2ccccc2)c1	-1	1.7µM*	?	1.7µM*	14	0%[46.1 µM]
C/C(=N/O)c1ccc(Oc2cnccn2)cc1	10	0%	9%	43%	32	?
COc1ccc(C2C3=C(CC(C)(C)CC3=O)N(C)C3=C2C(=O)CC(C)(C)C3)cc1	-3	?	1%[46.1 µM]	-15%	-8	-6%[46.1 µM]

Screening data (PubChem)
